# Among all 360,000 compounds or so, about 16,000 (4.4%) were called active. Roughly 9% stayed inconclusive and do not appear here. The sample as a whole holds a higher share of actives than the screen did. A number with no mark means an inactive call. Calls follow the shape of the dose curve; as a rule, active = well fitted inhibition curve with a large enough effect; inconclusive = small, poorly fitted or top-dose-only effect; inactive = no such curve, though single readings can be large or run the other way.
# Target: Bromodomain adjacent to zinc finger domain protein 2B (Homo sapiens) (UniProt Q9UIF8)
# Test: qHTS Assay for Inhibitors of BAZ2B; also: nearly all actives have a fitted effect of over 60% in size
# Conditions: AlphaScreen BAZ2B-H3K14Ac peptide displacement; series mostly up to 114 µM; activity change, negative = inhibition: at the top concentration
# Procedure, shortened: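 BAZ2B 50 nM plus b-H3(5-23)K14Ac 50 nM, PBS pH 7.4/0.01% Tween-20, 30 min RT; compound added (max 110 uM), 30 min RT; streptavidin donor/Ni-chelate acceptor beads 10 ug/mL final, 20 min dark; AlphaScreen read.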
# % is scaled to controls: 0 for no effect and ±100 for the full control effect; potency is read from the fitted curve at half-maximal effect.
# Bromodomain adjacent to zinc finger domain protein 2B (Homo sapiens), sequence (Q9UIF8 whole entry, looked up, the tested form may be a part): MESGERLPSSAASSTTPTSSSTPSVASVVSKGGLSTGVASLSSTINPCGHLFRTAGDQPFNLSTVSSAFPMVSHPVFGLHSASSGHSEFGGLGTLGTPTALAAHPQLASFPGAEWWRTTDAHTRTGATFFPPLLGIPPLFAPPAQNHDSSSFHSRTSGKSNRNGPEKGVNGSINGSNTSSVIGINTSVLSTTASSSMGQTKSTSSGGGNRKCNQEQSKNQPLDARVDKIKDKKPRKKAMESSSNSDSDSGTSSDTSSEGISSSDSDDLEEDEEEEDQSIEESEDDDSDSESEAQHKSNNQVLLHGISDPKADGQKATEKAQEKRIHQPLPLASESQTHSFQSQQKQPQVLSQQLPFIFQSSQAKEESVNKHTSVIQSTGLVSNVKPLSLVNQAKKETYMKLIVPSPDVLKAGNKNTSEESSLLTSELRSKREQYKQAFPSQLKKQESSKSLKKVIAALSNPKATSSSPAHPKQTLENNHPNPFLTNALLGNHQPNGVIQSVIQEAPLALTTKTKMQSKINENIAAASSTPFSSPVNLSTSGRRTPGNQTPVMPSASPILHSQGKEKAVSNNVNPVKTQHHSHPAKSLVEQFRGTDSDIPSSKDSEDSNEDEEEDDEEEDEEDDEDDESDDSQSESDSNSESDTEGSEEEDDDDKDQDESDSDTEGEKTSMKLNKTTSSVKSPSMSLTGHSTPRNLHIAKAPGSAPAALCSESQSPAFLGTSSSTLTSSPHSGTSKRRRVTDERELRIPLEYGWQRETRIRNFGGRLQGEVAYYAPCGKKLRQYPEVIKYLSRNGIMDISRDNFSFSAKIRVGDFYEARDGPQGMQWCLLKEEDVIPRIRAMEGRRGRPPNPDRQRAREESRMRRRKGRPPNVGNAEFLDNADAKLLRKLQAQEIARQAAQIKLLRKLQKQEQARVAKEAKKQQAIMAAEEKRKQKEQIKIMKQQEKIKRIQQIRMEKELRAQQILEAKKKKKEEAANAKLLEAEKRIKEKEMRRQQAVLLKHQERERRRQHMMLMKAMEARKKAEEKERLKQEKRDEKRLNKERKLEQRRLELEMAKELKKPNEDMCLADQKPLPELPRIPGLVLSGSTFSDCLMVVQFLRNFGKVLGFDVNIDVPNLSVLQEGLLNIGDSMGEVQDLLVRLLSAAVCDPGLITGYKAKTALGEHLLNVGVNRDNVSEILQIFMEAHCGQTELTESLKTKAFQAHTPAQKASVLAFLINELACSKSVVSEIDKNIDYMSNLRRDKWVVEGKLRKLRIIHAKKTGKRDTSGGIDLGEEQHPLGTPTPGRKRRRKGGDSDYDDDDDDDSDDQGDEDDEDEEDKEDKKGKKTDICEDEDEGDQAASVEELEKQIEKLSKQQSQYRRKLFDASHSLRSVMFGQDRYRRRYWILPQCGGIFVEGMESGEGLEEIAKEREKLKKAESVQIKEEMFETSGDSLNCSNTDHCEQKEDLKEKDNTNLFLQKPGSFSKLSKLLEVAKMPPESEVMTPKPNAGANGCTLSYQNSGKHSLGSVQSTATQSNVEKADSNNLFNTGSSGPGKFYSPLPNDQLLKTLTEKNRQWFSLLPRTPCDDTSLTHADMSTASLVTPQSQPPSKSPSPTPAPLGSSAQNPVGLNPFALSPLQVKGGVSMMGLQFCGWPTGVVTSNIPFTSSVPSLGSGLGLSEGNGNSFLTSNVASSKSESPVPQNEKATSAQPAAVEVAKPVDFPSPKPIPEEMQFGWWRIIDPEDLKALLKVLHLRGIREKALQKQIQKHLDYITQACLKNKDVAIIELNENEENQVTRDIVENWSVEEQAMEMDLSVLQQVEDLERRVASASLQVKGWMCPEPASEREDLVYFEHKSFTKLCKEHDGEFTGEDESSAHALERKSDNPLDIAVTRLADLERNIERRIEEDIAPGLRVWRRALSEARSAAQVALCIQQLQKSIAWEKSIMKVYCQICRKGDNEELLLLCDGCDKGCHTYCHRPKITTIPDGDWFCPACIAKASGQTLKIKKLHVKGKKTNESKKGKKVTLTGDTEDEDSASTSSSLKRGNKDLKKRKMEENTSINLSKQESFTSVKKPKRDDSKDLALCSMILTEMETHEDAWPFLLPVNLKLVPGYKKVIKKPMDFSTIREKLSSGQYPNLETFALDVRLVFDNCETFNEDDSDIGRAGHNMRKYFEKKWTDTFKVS
SMILES,"activity change, negative = inhibition",Potency
O=C(N/N=C/c1ccccn1)c1cccc(NC(=O)c2ccc(Cl)cc2)c1,14.4%,
CCOc1c(OC)cc(C2C(C#N)=C(N)Oc3n[nH]c(-c4ccncc4)c32)cc1OC (centres undefined),-6.04%,
CC(=O)N1c2ccc(S(=O)(=O)N3CCCCCC3)cc2CC1C(=O)NCc1ccccc1C (centres undefined),-10.3%,
Cc1ccc(C)c(Cn2c(C)c(CNCc3ccc(F)cc3)c(C(=O)O)c2C)c1,-35%,
Cc1ccc(C(=O)Nc2ccc3c(c2)OCO3)cc1S(=O)(=O)N1CCCCC1,-34.2%,
O=C(Nc1ccccc1)/C(=C\c1ccco1)NC(=O)c1ccco1,-17.7%,
CCN(CC)S(=O)(=O)c1ccc2c(c1)nc(CN(C)C(=O)Nc1ccc(Cl)cc1)n2C,-2.28%,
COc1cccc(/C=C2/SC(=S)N(CC(=O)NC3C=CS(=O)(=O)C3)C2=O)c1 (centres undefined),-22.7%,
O=C(Nc1nnc(C2=COCCO2)o1)c1ccc([N+](=O)[O-])s1,,79.4 µM (active)
O=C(CSc1nc2nccnc2c(=O)n1CCc1c[nH]c2ccccc12)Nc1ccccc1F,3.9%,
CCc1ccc(C(=O)NN=C2CCCCCC2)s1,-19.5%,
O=C(CC1C(=O)N(c2ccccc2)C(=O)N1CCc1cccs1)Nc1ccc(F)cc1 (centres undefined),-2.54%,
Cc1ccc(SCC(=O)Nc2ncc(C)s2)cc1,19.4%,
C=C(C)C(=O)Nc1cccc(C2=NOC3(C2)C[C@H](C(N)=O)N(C(=O)C(c2ccccc2)c2ccccc2)C3)c1 (some centres undefined),,25.1 µM (active)
O=C(Nc1cc(C(F)(F)F)ccc1Cl)c1ccc2c(c1)CCN2S(=O)(=O)c1ccccc1,-1.09%,
CCOC(=O)c1c(S(=O)(=O)NCC(=O)Nc2ccc(Cl)c(C(F)(F)F)c2)c(C)n(C)c1C,-14.6%,
O=C1N/C(=C/c2cccn2-c2ccccc2)C(=O)N1c1cccc(Cl)c1,-0.902%,
CCn1c2ccccc2c2nnc(SCC(=O)O)nc21,-5.77%,
COc1cccc(/C=N/Nc2ccc(Cl)nn2)c1,-10.6%,
CCC(=O)N1CCc2cc(Br)cc(S(=O)(=O)CCC(=O)N3CCN(c4ccc(F)cc4)CC3)c21,3.17%,
O=C(c1ccc(S(=O)(=O)N2CCOCC2)cc1)N1CCN(c2ccccc2)CC1,-2.71%,
Cc1cc(C)c(/C=C/c2onc(C)c2S(=O)(=O)N2CCC(C(=O)Nc3ccc(Cl)cc3C)CC2)c(C)c1,1.4%,
Cc1ccc(Nc2nc(-c3sc(NC(=O)c4ccccc4)nc3C)cs2)cc1,,50.1 µM (active)
O=C(NNC(=O)c1cc2c(s1)CCCC2)c1ccccc1,0.303%,
Cn1c(=O)n(Cc2c(F)cccc2Cl)c(=O)c2c1nc1n2CCN1c1ccc(F)cc1,-0.264%,

SMILES,"activity change, negative = inhibition",Potency
CCOc1cccc2sc(N3CCN(C(=O)C4CC4)CC3)nc12,0.784%,
NC(=O)CSc1nnc(NC(=O)c2ccc(Br)o2)s1,,56.2 µM (active)
N#C/C(=C/c1cccc([N+](=O)[O-])c1)c1nnc2n1CCCCC2,-6.09%,
Cc1cc2n(n1)C(c1cc(C(C)(C)C)c(O)cc1O)Nc1ccccc1-2 (centres undefined),-14.5%,
OCCNCc1cccc(OCc2ccccc2Cl)c1,-19%,
COC(=O)c1ccc(NC(=O)c2cc(S(=O)(=O)N3CCC(C)CC3)cn2C)cc1,4.42%,
Cc1cc(=O)n2[nH]c(-c3cccc(Cl)c3)cc2n1,-1.33%,
Cc1ccc(NC(=O)c2nc[nH]c2C(=O)N[C@@H](CCCCNC(=O)OC(C)(C)C)C(=O)OC(C)(C)C)cc1,4.5%,
Cc1ccc(NC(=O)CSCC(=O)Nc2sccc2C#N)cc1,-2.43%,
COc1ccc(-n2c(SC)nc3sc4c(c3c2=O)CCN(C(C)=O)C4)cc1,4.86%,
N#C/C(=C\C1=C(N2CCOCC2)C(=C\c2ccccc2)/CC1)C(=O)Nc1ccccc1F,,2 µM (active)
Cn1c(=O)c2c(nc(SCC(=O)Nc3ccc(F)cc3)n2Cc2ccccc2)n(C)c1=O,1.84%,
CCOC(=O)c1[nH]c(C)c(CCC(=O)N2CCN(c3ccccc3)CC2)c1C,-11.8%,
Cc1ccsc1C(=O)NCCc1ccco1,,56.2 µM (active)
COc1ccc(C(=O)Nc2onc3c2CCCC3)cc1,-3.98%,
CN(CC#CCC(c1ccccc1)c1ccccc1)C(C)(C)C,-34.8%,
O=C(NCCc1ccc(Cl)cc1)c1ccc2c(c1)N(Cc1ccc(F)cc1)C(=O)CS2,-2.79%,
COc1cc(-c2nnc(NC(=O)C3=COCCO3)o2)cc(OC)c1OC,,39.8 µM (active)
COc1ccccc1Nc1nc(N)nc(CSC(=S)N2CCOCC2)n1,-23.7%,
Nc1ccc(-c2nnc(-c3ccccc3)o2)cc1,17%,
Cc1ccc(OCC(=O)Nc2ccc(N3CCN(C(=O)c4ccco4)CC3)cc2)c(C)c1,,31.6 µM (active)
Oc1ccc(N=Nc2nccs2)c(O)c1,,25.1 µM (active)
COc1cc(OC)cc(C(=O)Nc2ccc3nc(Nc4cccc(C(F)(F)F)c4)cc(C)c3c2)c1,-4.94%,
CCn1c(SCC(=O)Nc2ccc3c(c2)OCCO3)nnc1-c1ccncc1,4.75%,
